Screening data as filed in PubChem.
Rows were chosen to be rich in hits. Some 1.3% of all compounds tested hit in one or more screens of this group.
SARS PLP yeast: qHTS of Yeast-based Assay for SARS-CoV PLP; S. cerevisiae expressing SARS-CoV PLpro, growth rescue; Potency, µM (doses to about 32.9 µM), for the others: at the top dose activity, positive = growth rescue, actives largely listed as activators; 330,000 compounds, 0.19% hits; AID 485353, 2010; calls by dose curve; also: 0% is about no effect; nearly all actives have a fitted effect of over 55% in size
AmpC inh no detg: qHTS Inhibitors of AmpC Beta-Lactamase (assay without detergent). 330,000 compounds, 0.52% hits. Potency, µM (highest dose often 57.1 µM), for inactives: at the highest dose activity change, negative = inhibition, actives largely listed as inhibitors. AmpC nitrocefin hydrolysis, absorbance 480 nm, 0.0001% Triton. P00811;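 also: plate controls were no compound for no effect and no enzyme for full effect; nearly all actives have a fitted effect of over 20% in size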
Target sequence (P00811 whole entry, looked up): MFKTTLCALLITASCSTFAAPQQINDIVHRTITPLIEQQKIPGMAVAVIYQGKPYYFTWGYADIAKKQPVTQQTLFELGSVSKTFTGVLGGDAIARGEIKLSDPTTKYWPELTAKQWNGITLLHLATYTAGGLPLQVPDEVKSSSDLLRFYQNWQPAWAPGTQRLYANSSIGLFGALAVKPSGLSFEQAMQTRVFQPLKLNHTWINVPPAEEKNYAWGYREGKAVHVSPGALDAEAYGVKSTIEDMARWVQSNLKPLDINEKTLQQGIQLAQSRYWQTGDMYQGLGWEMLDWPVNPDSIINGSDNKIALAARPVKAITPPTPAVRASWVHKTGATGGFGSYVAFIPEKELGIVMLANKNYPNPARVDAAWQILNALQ
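AmpC (5.3 nM in the dispensed reagent) in 20 mM phosphate pH 7.0 with 0.01% (detergent screen) or 0.0001% Triton X-100 was preincubated with compounds for 15 min at room temperature. Nitrocefin was then added from an 800 uM solution, and hydrolysis was followed at 480 nm.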
VACV Venus inh: qHTS for Stage-Specific Inhibitors of Vaccinia Orthopoxvirus: Venus Reporter Primary qHTS; AID 720580, 2013; 330,000 compounds, 0.46% hits; Vaccinia virus Venus reporter expression, fluorescence; Potency, µM (highest dose often 36.5 µM), for the others: top-dose activity change, negative = inhibition, most hits filed as inhibitors; calls by dose curve; tested in A549 cells; also: % is scaled to controls: 0 for no effect and ±100 for the full control effect; nearly all actives have a fitted effect of over 30% in size
AmpC inh detg: qHTS Inhibitors of AmpC Beta-Lactamase (assay with detergent). AmpC hydrolysis of nitrocefin, absorbance 480 nm, 0.01% Triton. Potency, µM (top dose mostly 114 µM), inactives show at the highest dose activity change, negative = inhibition, hits mostly inhibitors. 370,000 compounds, 0.041% hits;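 also: 0% = no-compound wells and -100% = no-enzyme wells; nearly all actives have a fitted effect of over 25% in size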
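20 mM phosphate pH 7.0 + 0.01% (detergent screen) or 0.0001% Triton X-100; 5.3 nM AmpC reagent; cpd preinc 15 min RT; nitrocefin (800 uM stock) to start; A480 q20 s × 4 min; Activity was normalised to no-enzyme and no-compound control wells.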
VACV mCherry inh: qHTS for Stage-Specific Inhibitors of Vaccinia Orthopoxvirus: mCherry Reporter Primary qHTS. Vaccinia virus mCherry reporter infection, fluorescence. Potency, µM (titrated, usually from 36.5 µM), for the others: top-dose activity change, negative = inhibition, most hits filed as inhibitors. 310,000 compounds, 0.63% hits. AID 720579, 2013; calls by dose curve; tested in A549 cells; also: % is scaled to controls: 0 for no effect and ±100 for the full control effect; nearly all actives have a fitted effect of over 35% in size
Active calls of the source: *; i = inactive; ? = inconclusive; . = no result given; ! = a repeat was not active. Unless noted, calls follow the shape of the dose curve; as a rule, active = well fitted curve in the direction sought with a large enough effect; inconclusive = small, poorly fitted or top-dose-only effect, or another doubt; inactive = no such curve, though single readings can be large; an effect the other way counts as inactive or inconclusive. Potency is read from the fitted curve at half-maximal effect.

SMILES	SARS PLP yeast	AmpC inh no detg	VACV Venus inh	AmpC inh detg	VACV mCherry inh
CC1(C)CC(C(=O)N2CCOc3ccc(CN4CCC(Oc5cccnc5)CC4)cc3C2)CCO1 (configuration not stated)	.	.	-17%	.	-1%
COc1ccc(Cl)cc1NC(=O)COC(=O)c1cc(NS(=O)(=O)c2cccs2)ccc1O	0%	20µM*	-8%	-12%	-18%
COc1cccc(/C(O)=C/c2nc3ccc(C(=O)NCCc4cccc(C)c4)cc3[nH]c2=O)c1	7%	11µM*	-19%	?	-22%
OC1(c2ccc3c(c2)CN(Cc2ccccn2)CCO3)CCN(c2ccccc2F)CC1	.	.	-7%	.	i
COc1cc(NS(C)(=O)=O)ccc1Nc1c2ccccc2nc2ccccc12	.	-27%	?	-2%	0.5µM*
O=c1[nH]c(=S)n(C2CC2)c(O)c1/C=N/Nc1ccccc1	-23%	13µM*	1%	-11%	-7%
Cc1nc(NCc2c(C)nn(C)c2Cl)sc1-c1ccn(CC2COc3ccccc3O2)n1 (configuration not stated)	.	.	-13%	.	-24%
O=C(N/N=C/c1ccc(Sc2ccccn2)o1)c1cc2ccccc2cc1O	-14%	18µM*	-18%	1%	-17%
Oc1c(C(Nc2cccnc2)c2ccc(C(F)(F)F)cc2)ccc2cccnc12 (configuration not stated)	.	.	?	.	8.9µM*
CCC1=NN2C(=N)/C(=C/c3ccc(OS(=O)(=O)c4ccccc4)cc3)C(=O)N=C2S1	-4%	28µM*	.	-9%	.
Cc1ccccc1Nc1ccc([N+](=O)[O-])cn1	-3%	-23%	-12%	1%	i
Cc1cc(C)nc(S[C@H]2C[C@@H](C(=O)N3CCN(c4ccccc4F)CC3)N(Cc3ccccc3F)C2)n1	.	.	0%	.	-8%
Cc1ccsc1C(=O)N1CCC(N2CCC(C(=O)NCC3CCCO3)CC2)CC1 (configuration not stated)	0%	61%	6%	-4%	-12%
CC(C)Oc1ccccc1/C=N/NC(=O)c1ccc(F)cc1	-3%	-30%	-9%	0%	-13%
CCOC(=O)N1CCC(c2cc(=O)n3[nH]cc(C(=O)OC)c3n2)CC1	5%	7.9µM*	-7%	?	i
N#CCC(=O)Nc1ncc(Cc2ccccc2Cl)s1	-2%	18µM*	.	-8%	.
COc1ccc(CN2CCCC(n3cc(C(=O)NC4CCCC4)nn3)C2)c(O)c1 (configuration not stated)	.	.	-18%	.	i
NC(=O)c1ccc(-n2nnnc2SCC(=O)Nc2ccccc2)cc1	3%	-27%	.	5%	.
O=C(COc1ccccc1)Nc1nnc(-c2ccc(F)cc2)o1	-11%	-42%	-11%	-4%	i
COc1ccc(OC)c(C2C(C(N)=O)=C(C)Nc3nc(CCCO)nn32)c1 (configuration not stated)	6%	1.6µM*	-8%	?	i
CCOC(=O)[C@H]1[C@H]2COc3ccc(Cl)cc3[C@@H]2N2C(=O)CN(Cc3ccccc3)C(=O)[C@@]12C	8.9µM*	189%	-1%	5%	i
CC1(C)N=C(N)N=C(N)N1c1ccc(OCCCOc2ccccc2)c(Cl)c1	1%	114%	?	-8%	?
Cc1ccc(NC(=S)Nc2nc(CC(=O)Nc3ccccc3)cs2)cc1	5%	14µM*	.	-2%	.
Cc1ccc(NC(=S)N/N=C/c2ccc([N+](=O)[O-])s2)cc1	-127%	-47%	?	?	10µM*
Cc1cnc(C)c(-c2cccc3c2OC(CNC(=O)/C=C/c2ccc(F)c(F)c2)C3)n1 (configuration not stated)	.	.	-4%	.	-15%
SMILES	SARS PLP yeast	AmpC inh no detg	VACV Venus inh	AmpC inh detg	VACV mCherry inh
O=C(c1ccco1)N1CCN=C1SCc1cccc(F)c1	9%	-20%	-7%	4%	-4%
CCCCCCN1C[C@H](n2cc(-c3ccc(F)cc3)nn2)[C@@H](O)C[C@@H]1c1ccc(C)cc1	.	.	?	.	28µM*
COc1ccc(C(=O)Nc2ccc(NC(=O)c3cccs3)cc2)cc1[N+](=O)[O-]	-3%	-24%	-7%	-11%	5%
O=C(NCCc1nnc2n1CCN(Cc1cc3ccccc3o1)CC2)c1ccoc1	.	.	-11%	.	i
O=C(NCc1nnc2n1CCN(Cc1cccc(C(F)(F)F)c1)CC2)c1ccncc1	.	.	-7%	.	-10%
Cc1c(C)n(CCN(C)C)c2ncnc(NCc3ccccc3)c12	1%	18%	-13%	7%	-21%
COc1ccc(-c2ccc3c(c2)S(=O)(=O)c2cccc(C(=O)NCCOc4ccccc4Cl)c2C3=O)cc1OC	2%	-27%	7.9µM*	.	?
